Active and inactive are the calls of the source. Rule for the calls: active = hit-call score of the fitted dose curve at least 0.9, where 1 is the maximum; inactive = score below 0.9.

Read-out in this assay: growth arrest and DNA damage 45 (GADD45A), GADD45A (gene 1647)
The experiment in a line: LTEA_HepaRG_GADD45A: Life Technologies and Expression Analysis (LTEA) Assay for growth arrest and DNA damage 45 (GADD45A) using HepaRG (AID 2283458). The note with it: mRNA level, 48 h; actives raise or lower the signal. The method, then: LTEA_HepaRG is a cell based, multiplexed-readout assay that uses HepaRG, a human liver cell line, with measurements taken at 48 hours after chemical dosing on a 96-well plate.LTEA_HepaRG_GADD45A is one of 102 assay component(s) measured in the LTEA HepaRG cell culture assay. It is a marker of Oxidative Stress.Data from the assay component LTEA_HepaRG_GADD45A was analyzed into 1 endpoint. This assay endpoint, LTEA_HepaRG_GADD45A, was analyzed with bidirectional fitting relative to DMSO as the negative control and baseline of activity. Using a type of inducible reporter, measures of mRNA induction for gain or loss-of-signal activity can be used to understand regulation of transcription factor activity. To generalize the intended target to other relatable targets, this assay endpoint is annotated to the cell cycle intended target family, where the subfamily is Oxidative Stress.
A total of 1060 chemcials from the ToxCast library were tested in eight-point concentration-response experiments. Cell culture and cytotoxicity assays were conducted at Thermo Fisher Scientific's Custom Services facility (Madison, WI). A single lot of human HepaRG cells (Thermo Fisher Scientific, Frederick, MD) was used for the cell culture experiments. 96-well format collagen type I coated plates of human HepaRG cells were prepared using established methods. Briefly, cryopreserved HepaRG cells were thawed, plated at a density of approximately 100,000 cells/well in HepaRG Thaw, Plate, and General Purpose media (HPRG770, Thermo Fisher Scientific), and incubated for 48 hours. 0.5% DMSO was selected as vehicle control to balance the requisite need of DMSO in HepaRG cultures to maintain differentiation (for example, baseline metabolism, proportions of hepatocytes vs. cholangiocytes), while enabling further hepatic receptor pathway activation (for example, PXR and CAR) in response to chemical exposure. 48 hours after plating, the culture medium was replaced with HepaRG Serum-Free Incudtion Media. Cells were exposed to each test chemical in duplicate and maintained in CO2 incubators for another 48 hours. Chemical plates were thawed to room temperature and 200x concentrations of treatment groups were prepared. 8-point conentration-reponse curves were made with the highest exposure at 100 uM, followed by half-log dilutions, all in 0.5% DMSO. Each test plate contained variouse controls, induction positive controls (1mM phenobarbital), cytotoxicity positive controls ([…] aflatoxin B1), vehicle controls (0.5% DMSO), and total lysis controls (0.5% DMSO). Cell morphology images were taken using an Essen IncuCyte FLR automated microscope, with six 96-well plates imaged in about 24 minutes. Images were captured and exported and JPEG files. Spent culture media was transfered to black-well plates for the LDH assay, and remaining media was sorted at -80 C for later use. Cells were treated with RLT buffer and frozen until shipped for gene expression analysis. Total RNA was isolated from the cell suspension in 75 uL of Buffer RLT (Qiagen, Germantown, MD 20874) by Quintiles/Expression Analysis (Durham, NC) using a custom isolation procedure. Total RNA from each plate well was transferred to a preamplification plate. Fluidigm's 96.96 Dynamic ArrayTM (Fluidigm, Amsterdam, the Netherlands) technology was used for gene expression analyses by quantitative reverse transcription polymerase chain reaction (qRT-PCR, performed by Quintiles/Expression Analysis, Durham, NC)89. Standard TaqManTM Assays (Applied Biosystems/ThermoFisher Scientific, Foster City, CA) were used to assess the expression of 93 genes selected based on their selectivity and sensitivity to important hepatic receptors known to be modulated by environmental chemicals; importance in human hepatocyte functionality; and hepatotoxicity. […]
For `O=NO`, the result was inactive. Take `C#CC(O)C(CC)CCCC` (stereo not given): the molecule was classed as inactive. On to `CCCCCCCCCCCCCCOS(=O)(=O)O`, for which the outcome was inactive.

One may read the AC50 as the concentration giving half of the maximal activity seen. `CCc1nc(N)nc(N)c1-c1ccc(Cl)cc1`: the AC50 is 27.2 µM (active). Turning to `CC(=O)[C@@]1(O)CC[C@H]2[C@@H]3CCC4=CC(=O)CC[C@]4(C)[C@H]3CC[C@@]21C`, the call was inactive. Turning to `CN(C)C(=O)NC1(c2ccccc2)CCN(CC[C@@]2(c3ccc(F)c(F)c3)CN(C(=O)c3ccccc3)CCO2)CC1`, the call was inactive. Take `O=C1NC(=O)C(c2ccccc2)(c2ccccc2)N1`: the molecule was called inactive. The same measure, in the same setting: the same measure for `OCC(O)CO`: “inactive”; for `N[C@@H](Cc1c[nH]c2ccccc12)C(=O)O`: “inactive”. As for `O=C1c2c(O)cccc2Cc2cccc(O)c21`, the result was inactive. Take `C=CCc1ccc(OC)c(OC)c1`: the AC50 is 9.92 µM (active). The same measure, in the same setting: the same measure for `O=C1CCCCC1`: 0.0727 µM (active). Consider `O=C(O)c1[nH]n(-c2ccc(S(=O)(=O)O)cc2)c(=O)c1N=Nc1ccc(S(=O)(=O)O)cc1`, for which the call was inactive.

As to `Cc1cn([C@H]2C=C[C@@H](CO)O2)c(=O)[nH]c1=O`, the result was inactive. As for `Cc1c(C)c2c(c(C)c1O)CCC(C)(COc1ccc(CC3SC(=O)NC3=O)cc1)O2` (stereo not given), the concentration at half-maximal activity (AC50) was 0.262 µM (active). `O=C(Oc1ccccc1)c1cccc(C(=O)Oc2ccccc2)c1`: the molecule was classed as inactive. Take `O=[Si]=O`: the call was inactive.

Consider `CC1(C)C(=O)NC(=O)N1CO`, for which the molecule was called inactive. For `CCc1cc(C2=C(C(=O)O)N(c3ccccc3C(F)(F)F)S(=O)(=O)c3ccccc32)cc2c1OCO2`, the result was inactive. Regarding `CCCCCCCC(=O)OC`, the result was inactive. For `Cc1ccc(C(C)(C)C)c(O)c1`, the molecule was classed as inactive. In the case of `CC(C)(O)c1ccc(CNC(=O)c2cccnc2Oc2ccc(F)cc2)cc1`, the molecule was classed as inactive. Still for that read-out and setting: the same measure for `COc1ccc(OC(F)(F)F)cc1CN[C@H]1CCCN[C@H]1c1ccccc1`: “inactive”. Still for that read-out and setting: the same measure for `Cc1ccc(-c2cc(C(F)(F)F)nn2-c2ccc(S(N)(=O)=O)cc2)cc1`: “inactive”; for `CC(COCC(C)OC(=O)c1ccccc1)OC(=O)c1ccccc1` (stereo not given): “inactive”.

Take `CC(C)OC(=O)C(C)(C)Oc1ccc(C(=O)c2ccc(Cl)cc2)cc1`: the AC50 is 0.0536 µM (active).

Take `CC(N)=O`: the AC50 is 0.256 µM (active). `Oc1ccccc1O`: the outcome was inactive.

Regarding `CN(C)CCCN(C)CCCN(C)C`, the molecule was classed as inactive. Same read-out and setting: the same measure for `CC(=O)O`: “inactive”; for `S=c1[nH]c2ccccc2s1`: “inactive”; for `O=C1OC(c2ccc(O)cc2)(c2ccc(O)cc2)c2ccccc21`: “inactive”. For `CCCCOC(=O)CCCCC(=O)OCCCC`, the molecule was called inactive.

In the case of `NCCOCCOCCN`, the call was inactive. Turning to `O=Cc1ccccc1C=O`, the molecule was classed as inactive. Same read-out and setting: next, `CC(C)c1cccc(C(C)C)c1`: “inactive”; `Oc1ccc(O)cc1`: “inactive”. Still for that read-out and setting: the same measure for `CC(C)c1cccc(C(C)C)c1NC(=O)NS(=O)(=O)c1cc(C(C)(C)O)co1`: “inactive”. As to `CCC(C)N(C)C(=O)c1cc2ccccc2c(-c2ccccc2Cl)n1` (stereo not given), the molecule was called inactive.

Regarding `Nc1nc(=S)c2[nH]cnc2[nH]1`, the result was inactive.

Source of the values: PubChem BioAssay (EPA / NIEHS).
